Results on 40 compounds are retold here after PubChem BioAssay (NCATS).

SMILES strings stand for the structures. Several values for one entry are separate records, joined by “and”; a condition that tells them apart may be missing. Equal entries are not always repeated. Where a structure was tested more than once in an assay, its records may differ in their call. Activity calls are given as the source filed them.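 How the source made its calls: active means compounds whose dose series gives a full or clear partial fitted curve of increased nuclear translocation; inconclusive means weak partial curve or effect only at the top dose; inactive means no dose-dependent translocation response.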 Bounds are passed on as bounds.
Potency means the concentration at half of the fitted maximal effect.

Chain of Glucocorticoid receptor (Homo sapiens) (P04150 whole entry, looked up): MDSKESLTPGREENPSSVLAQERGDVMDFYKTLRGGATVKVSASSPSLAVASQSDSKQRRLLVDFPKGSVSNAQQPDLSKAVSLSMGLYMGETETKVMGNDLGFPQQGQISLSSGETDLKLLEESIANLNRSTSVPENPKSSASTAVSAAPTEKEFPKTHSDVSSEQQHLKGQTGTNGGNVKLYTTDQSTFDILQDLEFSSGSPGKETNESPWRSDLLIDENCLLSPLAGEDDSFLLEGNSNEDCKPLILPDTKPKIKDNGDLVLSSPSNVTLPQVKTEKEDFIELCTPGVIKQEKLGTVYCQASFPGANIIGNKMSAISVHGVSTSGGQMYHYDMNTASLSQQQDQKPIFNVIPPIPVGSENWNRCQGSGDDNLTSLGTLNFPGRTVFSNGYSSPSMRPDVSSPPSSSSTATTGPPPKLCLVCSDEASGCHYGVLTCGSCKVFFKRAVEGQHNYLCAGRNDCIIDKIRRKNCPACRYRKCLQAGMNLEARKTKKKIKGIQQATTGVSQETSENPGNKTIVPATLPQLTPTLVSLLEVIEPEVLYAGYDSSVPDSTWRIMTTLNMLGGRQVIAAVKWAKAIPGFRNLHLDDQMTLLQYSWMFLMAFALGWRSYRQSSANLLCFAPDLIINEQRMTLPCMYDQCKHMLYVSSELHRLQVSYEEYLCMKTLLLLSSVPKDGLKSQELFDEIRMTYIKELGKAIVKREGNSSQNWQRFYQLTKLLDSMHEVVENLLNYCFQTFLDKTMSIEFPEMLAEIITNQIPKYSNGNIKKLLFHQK

The target of the experiment is Glucocorticoid receptor (Homo sapiens) (UniProt P04150). The experiment in a line: GR-GFP Redistribution (AID 450). The note with it: U2OS GR-GFP nuclear translocation, laser cytometry, 2 h. An excerpt:
NIH Molecular Libraries Screening Centers Network [MLSCN]
NIH Chemical Genomics Center [NCGC]
The glucocorticoid receptor (GR) Redistribution assay (BioImage) enables the visualization of GR cytoplasmic to nuclear translocation by the use of a GR-GFP fusion. GR is normally cytosolic, however ligands such as dexamethasone, cause nuclear translocation where the protein binds to response elements and interacts with various co-factors to modulate transcription. Because both functional agonists and antagonists can induce nuclear translocation, this assay can detect ligands regardless of their effects on gene expression. GR-GFP expressing U20S cells were used here. Dexamethasone was the positive control for translocation and data normalization. Detection of nuclear translocation was performed in 1536-well plates using the Acumen laser scanning plate cytometer (TTP LabTech). Validation of this assay and a detailed protocol have been described.
NCGC Assay Protocol Summary:
GR-GFP U2OS cells were maintained in DMEM with Glutamax and high glucose, 1% v/v penicillin-streptomycin, and 0.5 mg/mL Geneticin. For cell culture, 10% […] fetal bovine serum (FBS) was used (Invitrogen #26140-079). For cell plating 10% dextran, charcoal-stripped FBS (Hyclone SH30068.03) was used. U2OS cells were trypsin treated, suspended in medium, and passed through a 40 um basket filter. The cells were seeded at 600 cells/5 uL/well into clear-bottom black sided 1536-well plates and incubated for approximately 20 hrs, 37degC, 5%, CO2 in a tissue culture incubator. Twenty-three nL of compound was delivered by pin tool and the plates were incubated as above for 2 hrs. The compounds were tested as a 7-point titration ranging from 46 uM to 0.6 nM. The cells were fixed using the Kalypsys Washer/Dispenser station. The fixing protocol involved aspiration of the cell media, addition of 6 uL/well of PBS, aspiration of PBS, addition of 5uL/well of 100% methanol, aspiration of methanol, and addition of 3 uL/well PBS with 1.5 uM propidium iodide (PI). The plates were read by the Acumen Explorer using a 1 x 8 um scan of the whole well area. PI fluorescence triggered the collection of PI and GFP signals. A nuclei population was defined by a 10 to 100 um width and depth filter that eliminated small and large fluorescent particles. Two subpopulations of nuclei were then defined by peak intensity of GFP fluorescence to obtain translocated and untranslocated objects. The number of translocated objects was used for data normalization.
Keywords: NIH Roadmap, MLSCN, MLI, MLSMR, sOGT, qHTS, NCGC
As to `CC1=C(C(=O)O)N2C(=O)[C@@H](NC(=O)[C@@H](N)c3ccc(O)cc3)[C@@H]2SC1`, the Potency was > 20.6 µM (inactive).
Next, `C[C@@H]1[C@H](C)CC[C@@]2(C(=O)O[C@H]3O[C@@H](CO[C@H]4O[C@@H](CO)[C@@H](O[C@H]5O[C@@H](C)[C@@H](O)[C@@H](O)[C@@H]5O)[C@@H](O)[C@@H]4O)[C@@H](O)[C@@H](O)[C@@H]3O)CC[C@]3(C)C(=CC[C@H]4[C@@]5(C)C[C@@H](O)[C@@H](O)[C@](C)(CO)[C@@H]5CC[C@@]43C)[C@@H]12`: > 20.6 µM (inactive); `CO[C@H]1C=CO[C@]2(C)Oc3c(C)c(O)c4c(O)c(c5c(c4c3C2=O)NC2(CCN(CC(C)C)CC2)N=5)=NC(=O)C(C)=CC=C[C@@H](C)[C@@H](O)[C@@H](C)[C@@H](O)[C@@H](C)[C@@H](OC(C)=O)[C@@H]1C`: > 20.6 µM (inactive); `C=C1CC23C[C@H]4[C@@H]5[C@@]6(C)C[C@H](OC(=O)c7ccccc7)[C@@H](OC(C)=O)[C@]57[C@@H]2[C@@H](OC(C)=O)[C@H]1[C@@H](O)[C@H]3[C@H]7N4C6`: > 20.6 µM (inactive).
Next, `C=Cc1c(C)c2cc3nc(cc4[nH]c(cc5nc(cc1[nH]2)C(C)=C5CCC(=O)O)c(CCC(=O)OC)c4C)[C@@]1(C)C3=CC=C(C(=O)OC)[C@H]1C(=O)OC` (tested in a mixture with another compound): > 20.6 µM (inactive); `C[C@@H]1CCc2cc(F)cc3c(=O)c(C(=O)O)cn1c23`: > 20.6 µM (inactive); `C[C@@H]1O[C@H](O[C@@H]2\C=C/C=C\C=C/C=C\C[C@H](C)OC(=O)/C=C\[C@H]3O[C@@H]3C[C@H](O)C[C@]3(O)C[C@@H](O)[C@@H](C(=O)O)[C@H](C2)O3)[C@@H](O)[C@H](N)[C@@H]1O` (stereo in doubt): > 20.6 µM (inactive).
In the case of `CC(=O)OCC(=O)[C@@]12OC(C)(C)O[C@@H]1C[C@H]1[C@H]3C[C@H](F)C4=CC(=O)C=C[C@@]4(C)[C@]3(F)[C@H](O)C[C@@]12C` it was 0.00175 µM (active).
For the compound `FC(F)(F)c1ccccc1-c1ccc2ncnc(NC3CCNCC3)c2c1`, the Potency was > 46 µM (inactive).
Next, `Cn1c(-c2ccc3c(c2)OCO3)cc(=O)c2ccccc21`: > 20.6 µM (inactive); `CC(=O)/C(C)=N\O`: 7.38 µM (active) and > 46 µM (inactive).
In the case of `CC(=O)[C@@]1(O)CC[C@H]2[C@H]3C[C@@H](C)C4=CC(=O)C=C[C@]4(C)[C@@]3(F)[C@@H](O)C[C@]21C` it was 0.00155 µM (active).
As for `CO[C@H]1[C@@H](OC(N)=O)[C@H](O)[C@@H](Oc2ccc3c(O)c(NC(=O)c4ccc(O)c(CC=C(C)C)c4)c(=O)oc3c2C)OC1(C)C`, the Potency is > 20.6 µM (inactive).
In the case of `CCC(=O)O[C@@H]1[C@H](C)O[C@H](O[C@H]2[C@@H](N(C)C)[C@H](O)[C@@H](O[C@@H]3[C@@H](CC=O)C[C@@H](C)[C@@H](O)/C=C\C=C/C[C@@H](C)OC(=O)C[C@@H](OC(=O)CC)[C@H]3OC)O[C@H]2C)C[C@]1(C)O` it was > 20.6 µM (inactive).
As for `CN(C)c1ccc(O)c2c1C[C@H]1C[C@H]3[C@@H](N(C)C)C(=O)C(C(N)=O)=C(O)[C@]3(O)C(=O)C1=C2O`, the Potency is > 20.6 µM (inactive).
In the case of `CC=C(/C(=C/C)c1ccc(O)cc1)c1ccc(O)cc1` it was > 20.6 µM (inactive); in that of `CC(=O)OCC(=O)[C@@]1(O)CC[C@@H]2[C@H]3CCC4=CC(=O)C=C[C@]4(C)[C@]3(F)[C@@H](O)C[C@@]21C`, 0.00326 µM (active).
In the case of `CCCCC[C@H](O)/C=C\[C@@H]1[C@H](O)CC(=O)[C@@H]1CCCCCCC(=O)O` it was > 20.6 µM (inactive).
In the case of `CC(=O)Nc1cc2ccccc2oc1=O` it was > 20.6 µM (inactive).
Consider `Cc1n[nH]c(=O)[nH]c1=O`, for which the Potency is > 20.6 µM (inactive).
In the case of `CS(=O)(=O)Nc1cccc(-c2nc(Nc3ccccc3)c3ccccc3n2)c1` it was > 46 µM (inactive); in that of `C[C@@H]1C[C@H](OC(=O)c2ccccc2O)CC(C)(C)C1`, > 20.6 µM (inactive).
For the compound `NS(=O)(=O)c1cc2c(cc1Cl)N[C@@H](CC1CCCC1)NS2(=O)=O`, the Potency was > 20.6 µM (inactive).
For the compound `Cc1nccn1C[C@@H]1CCc2c(c3ccccc3n2C)C1=O`, the Potency is > 20.6 µM (inactive).
In the case of `COC(=O)[C@@H]1[C@@H]2C[C@H]3c4[nH]c5cc(OC)ccc5c4CCN3C[C@@H]2C[C@H](OC(=O)c2cc(OC)c(OC)c(OC)c2)[C@H]1OC` it was > 20.6 µM (inactive); in that of `C[N+]1(C)CCC[C@H]1C(=O)[O-]`, > 20.6 µM (inactive).
Next, `COC(=O)C1=C(C)NC(C)=C(C(=O)OC(C)C)[C@H]1c1cccc2nonc12`: > 20.6 µM (inactive); `Nc1nc(=S)c2ncn([C@H]3O[C@@H](CO)[C@@H](O)[C@@H]3O)c2[nH]1`: > 20.6 µM (inactive).
With `C[C@@]12CC[C@@H]3c4ccc(O)cc4CC[C@H]3[C@H]1C[C@@H](O)[C@H]2O`, the Potency is > 20.6 µM (inactive).
In the case of `COc1ccc(-c2cc(=O)c3c(O)cc(O)cc3o2)cc1` it was > 20.6 µM (inactive); in that of `CN1CCCN=C1/C=C\c1cccs1`, > 20.6 µM (inactive); in that of `CN[C@H]1[C@@H](O)[C@@H](NC)[C@@H]2O[C@@]3(O)C(=O)C[C@@H](C)O[C@H]3O[C@H]2[C@H]1O`, > 20.6 µM (inactive).
In the case of `Fc1ccc(Nc2nc(-c3cccnc3)nc3ccccc23)cc1` it was > 46 µM (inactive); in that of `CC(C)(C)NC[C@H](O)COc1cccc2c1C[C@@H](O)[C@@H](O)C2`, > 20.6 µM (inactive); in that of `COC(=O)Nc1nc2ccc(SC(C)C)cc2[nH]1`, > 20.6 µM (inactive).
In the case of `CCC[C@H]1C[C@H](C(=O)N[C@H]([C@@H]2O[C@H](SC)[C@@H](O)[C@H](O)[C@@H]2O)[C@H](C)O)N(C)C1` it was > 20.6 µM (inactive).
On to `COc1cc2nc(N3CCN(C(=O)[C@@H]4CCCO4)CC3)nc(N)c2cc1OC`, for which the Potency is > 20.6 µM (inactive).
In the case of `CN1CC[C@@]23c4ccccc4N[C@H]1[C@]21CCN(C)[C@@H]3Nc2ccccc21` it was > 20.6 µM (inactive).
In the case of `CCC(=O)[C@@]1(C)[C@H](C)C[C@@H]2[C@@H]3CCC4=CC(=O)C=C[C@@]4(C)[C@H]3[C@H](O)C[C@]21C` it was 0.000592 µM (active); in that of `Nc1ncnc2c1nc(Br)n2[C@H]1O[C@H]2COP(=O)(O)O[C@H]2[C@@H]1O`, > 46 µM (inactive).
